Assay results taken from PubChem BioAssay (NCI).
The panel holds about 79,000 compounds, 15% with a hit somewhere; the sample as a whole holds those more often. Rule as the data show it: active = growth inhibition above about 70%; inactive = the rest.

Assays:
[1] = NCI Yeast Anticancer Drug Screen. Data for the rad52 strain (AID 147);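 also: 0% = growth of vehicle-treated control cultures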; details: S. cerevisiae rad52 mutant growth inhibition, active compounds read high
Outline: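 DNA repair-defective yeast; compound exposure; growth scored against vehicle controls.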

[2] = NCI Yeast Anticancer Drug Screen. Data for the wt1 strain (AID 149);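 also: 0% = growth of vehicle-treated wt1 cultures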; details: S. cerevisiae wt1 strain (SPY 50644) growth inhibition, active compounds read high
Outline: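 Growth inhibition read against vehicle controls after compound exposure of the wt1 yeast strain.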

[3] = NCI Yeast Anticancer Drug Screen. Data for the rad50EPP+ strain (AID 151);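 also: 0% = growth of vehicle-treated control cultures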; details: S. cerevisiae rad50 mutant strain, active compounds read high
Outline: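 rad50EPP+ yeast treated with test compounds. Readout: growth vs vehicle control.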

[4] = NCI Yeast Anticancer Drug Screen. Data for the mgt1 strain (AID 153); details: S. cerevisiae mgt1 mutant growth inhibition, active compounds read high
Outline: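 Growth inhibition relative to vehicle controls was scored for the mgt1 yeast strain after compound exposure.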

[5] = NCI Yeast Anticancer Drug Screen. Data for the rad50 strain (AID 155);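 also: 0% = growth of vehicle-only cultures of the same strain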; details: S. cerevisiae rad50 strain growth inhibition, active compounds read high
Outline: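 Readout: growth inhibition relative to vehicle-treated cultures. Compound exposure was carried out in a genetically defined yeast strain deficient in DNA damage repair.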

[6] = NCI Yeast Anticancer Drug Screen. Data for the mec2-1 strain (AID 157); details: S. cerevisiae mec2-1 strain, active compounds read high
Outline: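 Growth inhibition is read against vehicle-treated controls after compound exposure of the mec2-1 yeast strain, which is defective in DNA damage repair or cell cycle control.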

[7] = NCI Yeast Anticancer Drug Screen. Data for the rad14 strain (AID 159);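 also: 0% = growth of vehicle-treated control cultures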; details: S. cerevisiae rad14 strain growth inhibition, active compounds read high
Outline: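 Growth inhibition vs vehicle controls; genetically altered yeast strain (DNA damage repair defect) treated with test compounds.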

[8] = NCI Yeast Anticancer Drug Screen. Data for the sgs1 mgt1 strain (AID 161);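 also: 0% = growth of cultures given vehicle only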; details: S. cerevisiae sgs1 mgt1 strain, active compounds read high
Outline: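 Yeast cells carrying a defined DNA-repair defect were exposed to test compounds. Growth inhibition was measured relative to vehicle-treated controls.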

[9] = NCI Yeast Anticancer Drug Screen. Data for the CLN2oe strain (AID 163);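 also: 0% = growth of vehicle-only control cultures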; details: S. cerevisiae CLN2oe strain, active compounds read high
Outline: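 Compound-treated yeast; growth vs vehicle ctrl = % inhibition. Genetically altered strain (cell-cycle control).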

[10] = NCI Yeast Anticancer Drug Screen. Data for the cln2 rad14 strain (AID 165);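 also: 0% = growth equal to vehicle treated cultures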; details: S. cerevisiae cln2 rad14 strain, active compounds read high
Outline: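 Growth inhibition, relative to vehicle-treated controls, is the read-out. The test organism is a yeast strain with defined genetic alterations, cln2 rad14.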

[11] = NCI Yeast Anticancer Drug Screen. Data for the bub3 strain (AID 167); details: S. cerevisiae bub3 mutant strain, active compounds read high
Outline: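 Readout: yeast growth inhibition, expressed relative to vehicle-only wells. The test organism is a mutant strain from a panel with lesions in DNA repair or checkpoint genes.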

[12] = NCI Yeast Anticancer Drug Screen. Data for the wt2 strain (AID 169);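 also: 0% = growth of vehicle-treated yeast cultures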; details: S. cerevisiae wt2 strain growth inhibition, active compounds read high
Outline: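 Compound exposure of yeast; growth compared with vehicle controls; inhibition reported.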

[13] = NCI Yeast Anticancer Drug Screen. Data for the mlh1 strain (AID 171);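 also: 0% = growth of vehicle-treated control cultures of the same strain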; details: S. cerevisiae mlh1 strain growth inhibition, active compounds read high
Outline: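 Compounds are applied to a genetically altered yeast strain, and its growth is compared with that of vehicle-treated cultures to give percent inhibition.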

[14] = NCI Yeast Anticancer Drug Screen. Data for the sgs1 strain (AID 173);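 also: 0% = growth of vehicle-only control cultures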; details: S. cerevisiae sgs1 mutant, active compounds read high
Outline: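 Compounds applied to genetically altered yeast; growth compared with vehicle-treated cultures to give % inhibition.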

[15] = NCI Yeast Anticancer Drug Screen. Data for the mlh1 rad18 strain (AID 175); details: S. cerevisiae mlh1 rad18 strain growth inhibition, active compounds read high
Outline: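 Cells of a genetically altered yeast strain, deficient in DNA damage repair, were treated with compound. Their growth was then compared with that of vehicle-treated cultures to give inhibition.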

[16] = NCI Yeast Anticancer Drug Screen. Data for the rad18 strain (AID 177); details: S. cerevisiae rad18 mutant growth inhibition, active compounds read high
Outline: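 Compounds are applied to a repair-deficient yeast strain, and growth is compared with that of vehicle-treated cultures to give percent inhibition.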

[17] = at 5.0 µM (retest, dose inferred, filed as 0.5)
[18] = at 50.0 µM (retest, dose inferred, filed as 5.0)

Measured: growth inhibition

CC(C)CCCC(C)C1CCC2C3CCC4=CC(=O)/C(=C\O)CC4(C)C3CCC12C (stereo not drawn)
inactive: [1]; at 1.2 µM 1% | [1]; at 3.7 µM 2% | [1]; at 11.0 µM 3% | [1]; at 33.0 µM 6% | [1]; at 100.0 µM 25% | [2]; at 1.2 µM 1% | [2]; at 3.7 µM 1% | [2]; at 11.0 µM 2% | [2]; at 33.0 µM 3% | [2]; at 100.0 µM 16% | [3]; at 1.2 µM 2% | [3]; at 3.7 µM -2% | [3]; at 11.0 µM -6% | [3]; at 33.0 µM -8% | [3]; at 100.0 µM -4% | [4]; at 1.2 µM -1% | [4]; at 3.7 µM 1% | [4]; at 11.0 µM 1% | [4]; at 33.0 µM 0% | [4]; at 100.0 µM 6% | [5]; at 1.2 µM 1% | [5]; at 3.7 µM 0% | [5]; [17] 5% | [5]; at 11.0 µM -2% | [5]; at 33.0 µM 0% | [5]; [18] 47% | [5]; at 50.0 µM 15.9% | [5]; at 100.0 µM 21% | [6]; at 1.2 µM -2% | [6]; at 3.7 µM -6% | [6]; [17] 3% | [6]; at 11.0 µM -7% | [6]; at 33.0 µM -2% | [6]; [18] 45% | [6]; at 50.0 µM 6.2% | [6]; at 100.0 µM 22% | [7]; at 1.2 µM 1% | [7]; at 3.7 µM 2% | [7]; at 11.0 µM 3% | [7]; at 33.0 µM 7% | [7]; at 100.0 µM 20% | [8]; [17] 7% | [8]; [18] 48% | [8]; at 50.0 µM 14.9% | [9]; at 1.2 µM -3% | [9]; at 3.7 µM -5% | [9]; at 11.0 µM -10% | [9]; at 33.0 µM -18% | [9]; at 100.0 µM 2% | [10]; [17] 0% | [10]; [18] 26% | [10]; at 50.0 µM 48.5% | [11]; at 1.2 µM 4% | [11]; at 3.7 µM -1% | [11]; [17] 6% | [11]; at 11.0 µM -10% | [11]; at 33.0 µM -9% | [11]; [18] 54% | [11]; at 50.0 µM 47.8% | [11]; at 100.0 µM 21% | [12]; at 1.2 µM 2% | [12]; at 3.7 µM 0% | [12]; at 11.0 µM 2% | [12]; at 33.0 µM 1% | [12]; at 100.0 µM 10% | [13]; at 1.2 µM -1% | [13]; at 3.7 µM -2% | [13]; at 11.0 µM -3% | [13]; at 33.0 µM -2% | [13]; at 100.0 µM 15% | [14]; at 1.2 µM 0% | [14]; at 3.7 µM -1% | [14]; at 11.0 µM -1% | [14]; at 33.0 µM 3% | [14]; at 100.0 µM 29% | [15]; [17] 2% | [15]; [18] 52% | [15]; at 50.0 µM 26.1% | [16]; at 1.2 µM 3% | [16]; at 3.7 µM 3% | [16]; at 11.0 µM 2% | [16]; at 33.0 µM 6% | [16]; at 100.0 µM 28%
